The results in this text go back to PubChem BioAssay (Tox21).

Test [1] addresses Thyrotropin receptor (Homo sapiens) (UniProt P16473). Briefly: qHTS assay to identify small molecule agonists of the thyroid stimulating hormone receptor (TSHR) signaling pathway (AID 1224843; calls by dose curve; further: nearly all actives have a fitted effect of over 45% in size). The procedure, abridged: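 Agonist activity read as cAMP rise via d2/cryptate HTRF competition, 1 h room-temperature detection, in HEK293 cells expressing TSHR. Fifteen-point titrations, each run in triplicate, with a 30 min room-temperature incubation beforehand.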

The nature of test [2]: qHTS assay to identify small molecule agonists of the hypoxia (HIF-1) signaling pathway - cell viability counter screen (AID 1224844; calls by dose curve; further: nearly all actives have a fitted effect of over 50% in size). Summed up:
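In this counter screen, HRE-bla ME-180 cell viability after 17 hrs of compound exposure at 37C was read by CellTiter-Glo luminescence, multiplexed with the beta-lactamase reporter measurement.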
(In general: In qHTS, concentration-response curves come from the screen itself.)

Test [3] can be described thus: qHTS assay to identify small molecule agonists of the hypoxia (HIF-1) signaling pathway (AID 1224846; active means well fitted activation curve with a large enough effect in the signal ratio in the repeat runs, not every such curve was filed as active; the % refers to the signal ratio). Summed up:
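ME-180 HRE-bla reporter cells; compounds in DMSO, 17 h at 37C; read-out beta-lactamase via CCF4-AM FRET.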

A short description of test [4]: qHTS assay to identify small molecule agonists of H2AX - cell viability counter screen (AID 1224847; calls by dose curve;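 further: wild-type CHO-K1 cells; top concentration of the series differs between compounds; nearly all actives have a fitted effect of over 30% in size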). Summed up:
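Counter-screen for viability: CellTiter-Glo ATP luminescence read after 3 h compound treatment (15-point titration, 0.76% DMSO final) of CHO-K1 cells at 37C, with 30 min room-temperature reagent incubation.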

The nature of test [5]: qHTS assay to identify small molecule antagonists of the estrogen related receptor (ERR) signaling pathway from Tox21 library (AID 1224848). Further: nearly all actives have a fitted effect of over 50% in size. Summed up:
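Luciferase luminescence (ONE-Glo, 30 min room temperature) was the read-out. Cells of the NTP-supplied ERR line, 2,000 per well, were given 6 h at 37 C before compound addition in DMSO and 18 h exposure at 37 C.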

Test [6] is described as follows: qHTS assay to identify small molecule agonists of the estrogen related receptor (ERR) signaling pathway from Tox21 library (AID 1224849; calls by dose curve; further: nearly all actives have a fitted effect of over 15% in size). Particulars: ERR reporter cell line, ONE-Glo luciferase, 18 h. The procedure, abridged:
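Luciferase activity in ERR pathway reporter cells served as the agonist readout; exposure lasted 18 h at 37 C, with ONE-Glo detection after 30 min at room temperature.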

A short description of test [7]: qHTS RealTime-Glo MT Cell Viability Assay in HepG2 cells - 24 hour (AID 1224867). Further: nearly all actives have a fitted effect of over 50% in size. Summed up: (§1)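 Real-time, nonlytic viability: 600 HepG2 cells/well mixed with NanoLuc enzyme plus prosubstrate; 5 h settle, compound (DMSO) added by pintool; luminescence monitored over 40 h at 37 C.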
Test [8] is described as follows: qHTS RealTime-Glo MT Cell Viability Assay in HEK293 cells - 32 hour (AID 1224868). Further: top concentration of the series differs between compounds; nearly all actives have a fitted effect of over 50% in size. The procedure, abridged:
(§2)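 Cells + reagent dispensed (600 cells/well, HEK293) → 5 h at 37 C/5% CO2 → 23 nL compound in DMSO pinned → 40 h at 37 C → luminescence read at 0, 8, 16, 24, 32, 40 h.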

Test [9] in a line: A CellTox Green Cytotoxicity Assay to monitor cytotoxicity in HEK293 cells - 0 hour (AID 1224869). Further: nearly all actives have a fitted effect of over 50% in size. Summed up: (§3)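 Real-time, in one plate: 600 HEK293 cells/well with dead-cell DNA dye, pinned compound after 5 h, 37 C incubation over 40 h; viable cells give no appreciable fluorescence.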
The nature of test [10]: qHTS RealTime-Glo MT Cell Viability Assay in HepG2 cells - 40 hour (AID 1224870). Further: nearly all actives have a fitted effect of over 50% in size. Summed up:
(§4)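 Real-time viability: cells seeded at 600 per well together with NanoLuc and cell-permeant prosubstrate, compounds added after 5 h incubation. Luminescence tracked at 0, 8, 16, 24, 32 and 40 h of exposure.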

Test [11] is described as follows: qHTS RealTime-Glo MT Cell Viability Assay in HEK293 cells - 16 hour (AID 1224872). Summed up:
as §2

Test [12] is described as follows: qHTS RealTime-Glo MT Cell Viability Assay in HepG2 cells - 8 hour (AID 1224873). Further: nearly all actives have a fitted effect of over 55% in size. The procedure, abridged: as §4
Test [13] is described as follows: A CellTox Green Cytotoxicity Assay to monitor cytotoxicity in HEK293 cells - 24 hour (AID 1224875). Further: nearly all actives have a fitted effect of over 45% in size. The procedure, abridged:
as §3

A short description of test [14]: A CellTox Green Cytotoxicity Assay to monitor cytotoxicity in HepG2 cells - 16 hour (AID 1224876). Further: nearly all actives have a fitted effect of over 45% in size. The procedure, abridged: (§5)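 Cytotoxicity was tracked as dead-cell DNA fluorescence in HepG2 cells treated with test compounds at 37 C; each time-point value comes from one kinetic series spanning 0, 8, 16, 24, 32 and 40 h.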
The nature of test [15]: qHTS RealTime-Glo MT Cell Viability Assay in HepG2 cells - 32 hour (AID 1224877). Further: nearly all actives have a fitted effect of over 55% in size. Summed up:
as §1

Test [16] in a line: A CellTox Green Cytotoxicity Assay to monitor cytotoxicity in HepG2 cells - 24 hour (AID 1224878). Further: nearly all actives have a fitted effect of over 45% in size. The procedure, abridged:
as §5

Test [17] in a line: A CellTox Green Cytotoxicity Assay to monitor cytotoxicity in HepG2 cells - 40 hour (AID 1224879). Further: nearly all actives have a fitted effect of over 40% in size. Summed up: as §5
Test [18] is described as follows: qHTS assay to identify small molecule agonists of H2AX (AID 1224845; active means well fitted activation curve with a large enough effect in the signal ratio in the repeat runs, not every such curve was filed as active; the % refers to the signal ratio). The procedure, abridged: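 Phospho-H2AX Ser139 measured by HTRF (ex 320 nm; em 665 and 620 nm) after 24 hr antibody incubation. Compounds, 15 concentrations, 0.76% DMSO, were applied to CHO-K1 cells for 3hr at 37C before lysis.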
The nature of test [19]: A CellTox Green Cytotoxicity Assay to monitor cytotoxicity in HEK293 cells - 40 hour (AID 1224871). Further: nearly all actives have a fitted effect of over 45% in size. Further: potency means the concentration at half of the fitted maximal effect. Summed up:
as §3

A short description of test [20]: qHTS RealTime-Glo MT Cell Viability Assay in HEK293 cells - 40 hour (AID 1224874). Further: nearly all actives have a fitted effect of over 50% in size. Particulars: RealTime-Glo luminescence; max response: stronger effect = lower value. Summed up: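 Kinetic, non-lysing viability readout. Seed HEK293 (600/well) with reagent, incubate 5 h at 37 C/5% CO2, pin 23 nL compound in DMSO, incubate at 37 C, read luminescence at 0, 8, 16, 24, 32, 40 h.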

Several values for one entry are separate records, joined by “and”; a condition that tells them apart may be missing. Equal entries are not always repeated. Results filed as inconclusive are left out. Some structures have more than one record in an assay (separate samples or runs), and their calls can disagree. Activity calls are given as the source filed them. Unless noted, the call rests on the fitted dose curve; in most records, active means well fitted curve in the direction sought with a large enough effect in the repeat runs; inconclusive means weak or mixed curves; inactive means no such curve, though single readings can be large; an effect the other way counts as inactive or inconclusive.
On the % scale 0 is the no-effect control and ±100 the full control effect.

Thyrotropin receptor (Homo sapiens), sequence (P16473 whole entry, looked up): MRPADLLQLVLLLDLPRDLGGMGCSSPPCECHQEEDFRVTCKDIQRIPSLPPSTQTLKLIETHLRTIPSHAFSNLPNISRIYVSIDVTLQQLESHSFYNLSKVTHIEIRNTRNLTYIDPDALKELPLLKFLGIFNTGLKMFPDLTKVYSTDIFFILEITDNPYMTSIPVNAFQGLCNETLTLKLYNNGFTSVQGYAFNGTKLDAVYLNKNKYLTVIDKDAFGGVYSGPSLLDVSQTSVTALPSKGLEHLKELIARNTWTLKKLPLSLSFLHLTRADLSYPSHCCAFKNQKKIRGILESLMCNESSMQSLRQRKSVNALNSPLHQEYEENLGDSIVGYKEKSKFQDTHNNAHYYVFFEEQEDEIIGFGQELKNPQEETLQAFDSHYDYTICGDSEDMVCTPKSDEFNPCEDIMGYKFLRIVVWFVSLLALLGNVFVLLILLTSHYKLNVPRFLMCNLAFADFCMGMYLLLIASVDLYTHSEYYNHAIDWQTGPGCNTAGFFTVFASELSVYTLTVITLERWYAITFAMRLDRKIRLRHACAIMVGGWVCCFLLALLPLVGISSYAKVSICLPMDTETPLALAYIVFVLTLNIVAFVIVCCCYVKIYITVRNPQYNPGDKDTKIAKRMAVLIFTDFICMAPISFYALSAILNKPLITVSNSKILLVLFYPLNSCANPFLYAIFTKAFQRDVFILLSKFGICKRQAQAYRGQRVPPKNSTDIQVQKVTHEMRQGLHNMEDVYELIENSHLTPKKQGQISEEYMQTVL

In the case of `OC(Cn1cncn1)(Cn1cncn1)c1ccc(F)cc1F`, the call in test [1], in test [3], in [4], in [9] and in test [12] was inactive. The Potency entry in test [2], in test [5], in test [7], in test [8], in test [10] and in test [11] was “inactive” throughout. Also, the Potency entry in [13], in [14], in test [15], in test [16] and in test [17] was “inactive” throughout. Further, the activity change, positive = activation in [6] (at 42.5 µM (top of the series)) was 4.61% (inactive); in test [6] (at 92.4 µM (top of the series)), 8.25% (inactive) and 5.79% (inactive).
For the compound `CC(=O)NS(=O)(=O)c1ccc(N)cc1`, the Potency result in test [2], in [7], in [8], in [10], in test [19] and in [11] was “inactive” throughout. The Potency result in [13], in test [14], in test [15], in test [16] and in test [17] was “inactive” throughout. The call in test [18], in [4], in test [9] and in [12] was inactive.
`COc1ccc2[nH]cc(CCNC(C)=O)c2c1`: the outcome in test [1], in test [18], in test [4], in test [9] and in [12] was inactive. Moreover, the Potency result in test [2], in test [5], in test [7], in test [8], in [10] and in [11] was “inactive” each time. Also, the Potency result in [13], in test [14], in [15], in test [16] and in [17] was “inactive” throughout. Moreover, the activity change, positive = activation in [6] (at 42.5 µM (top of the series)) was 6.1% (inactive); in [6] (at 92.4 µM (top of the series)) it was 9.68% (inactive) and -2.51% (inactive). In addition, in test [20], the max response is -2.36% (inactive) and -20% (inactive) and 4.03% (inactive).
As for `O=C(c1ccccc1)c1ccccc1`, the Potency result in test [2], in test [7], in test [8], in [10], in [11] and in test [13] was “inactive” each time. In addition, the Potency result in test [14], in test [15], in [16] and in test [17] was “inactive” in each case. The result in [18], in [3], in test [4], in [9] and in [12] was inactive.
Regarding `O=C(O)c1cc(N=Nc2ccc(S(=O)(=O)Nc3ccccn3)cc2)ccc1O`, the call in [1], in test [4], in test [9] and in [12] was inactive. For the same compound, the Potency result in [2], in test [7], in test [8], in [10], in [19] and in test [11] was “inactive” throughout. For the same compound, the Potency entry in test [13], in [14], in test [15], in test [16] and in test [17] was “inactive” each time. Moreover, the max response in [20] is -2.85% (inactive) and -13.7% (inactive) and 1.5% (inactive).
Consider `Cc1cn([C@H]2C[C@H](N=[N+]=[N-])[C@@H](CO)O2)c(=O)[nH]c1=O`, for which the Potency entry in test [2], in [5], in test [7], in [8], in [10] and in [19] was “inactive” in each case. Besides, the Potency result in test [11], in test [13], in test [14], in [15], in [16] and in test [17] was “inactive” each time. Besides, the compound was called inactive in test [18], in [4], in test [9] and in test [12]. Also, the activity change, positive = activation in [6] (at 42.5 µM (top of the series)) is 1.9% (inactive); in test [6] (at 92.4 µM (top of the series)), 1.55% (inactive) and -3.89% (inactive). For the same compound, in [20], the max response was -0.145% (inactive) and 3.87% (inactive) and 7.29% (inactive).
`O=S(=O)(O)c1ccc2cc(O)ccc2c1`: the Potency result in test [2], in test [7], in test [8], in test [10], in [11] and in test [13] was “inactive” each time. For the same compound, the Potency entry in test [14], in test [15], in test [16] and in [17] was “inactive” each time. The result in test [18], in [3], in [4], in test [9] and in [12] was inactive.
As for `Cc1cc(=O)n(-c2ccccc2)n1C`, the Potency result in test [2], in [5], in test [7], in test [8], in test [10] and in [11] was “inactive” throughout. Besides, the Potency result in test [14], in test [15], in test [16] and in test [17] was “inactive” throughout. In addition, the compound was classed as inactive in test [18], in [4], in test [9] and in test [12]. In addition, the activity change, positive = activation in test [6] (at 42.5 µM (top of the series)) was 4.6% (inactive); in test [6] (at 92.4 µM (top of the series)), 1.91% (inactive) and 2.64% (inactive). Also, in test [19], the Potency is 44.8 µM (active) and inactive.
Turning to `NC(=O)c1cnccn1`, the Potency result in test [2], in [5], in test [7], in test [8], in [10] and in [19] was “inactive” in each case. Besides, the Potency entry in test [11], in test [13], in [14], in [15], in test [16] and in test [17] was “inactive” throughout. Further, the compound was classed as inactive in [18], in test [4], in test [9] and in test [12]. Besides, the activity change, positive = activation in [6] (at 42.5 µM (top of the series)) is 4.26% (inactive); in test [6] (at 92.4 µM (top of the series)), -0.224% (inactive) and -0.902% (inactive).
As for `O=C(C1CCCCC1)N1CC(=O)N2CCc3ccccc3C2C1` (centres undefined), the Potency result in test [2], in test [5], in test [7], in test [8], in [10] and in test [11] was “inactive” each time. Also, the Potency result in test [13], in test [14], in [15], in [16] and in test [17] was “inactive” in each case. Moreover, the compound was called inactive in test [18], in test [4], in [9] and in [12]. For the same compound, the activity change, positive = activation was -13.9% (inactive) in test [6] (at 42.5 µM (top of the series)); -22.9% (inactive) and -18.8% (inactive) in [6] (at 92.4 µM (top of the series)).
